Experimental data taken from PubChem BioAssay (Tox21).
Values without a mark were called inactive. Results filed as inconclusive are left out. Entries that show only a call come without a potency. The source made the active and inactive calls. Unless noted, calls come from the whole dose curve; as a rule, active = well fitted curve in the direction sought with a large enough effect in the repeat runs; inconclusive = weak or mixed curves; inactive = no such curve, though single readings can be large; an effect the other way counts as inactive or inconclusive.

Assays:
[1] = target: Progesterone receptor (Homo sapiens) (UniProt P06401); experiment: qHTS assay to identify small molecule agonists of the progesterone receptor (PR) signaling pathway (AID 1346784; calls by dose curve; note: nearly all actives have a fitted effect of over 30% in size; note: potency is the fitted concentration of half-maximal effect)
Outline: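 Agonist qHTS: compounds pinned onto 3,000 PR-UAS-bla HEK 293T cells per well in charcoal-stripped serum medium, 16hr at 37C, then beta-lactamase activity measured by LiveBLAzer FRET fluorescence after 2 hours at room temperature.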

[2] = target: Progesterone receptor (Homo sapiens) (UniProt P06401); experiment: qHTS assay to identify small molecule antagonists of the progesterone receptor (PR) signaling pathway (AID 1346795; active = well fitted inhibition curve with a large enough effect in the signal ratio in the repeat runs, not every such curve was filed as active; the % refers to the signal ratio; note: potency is the fitted concentration of half-maximal effect)
Outline: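 Antagonist mode with agonist R5020 at 1 nM final and 16 hr incubation at 37C. Reporter was beta-lactamase driven by UAS in HEK293T (PR-UAS-bla), 2% charcoal-stripped serum; signal from LiveBLAzer FRET substrate, 2 hr at room temperature.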

[3] = qHTS assay to identify small molecule antagonists of the progesterone receptor (PR) signaling pathway - cell viability counter screen (AID 1346798); note: nearly all actives have a fitted effect of over 50% in size; note: potency is the fitted concentration of half-maximal effect; for activity change, negative = cytotoxicity: series mostly up to about 92 µM
Outline: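 Cytotoxicity read as CellTiter-Glo luminescence (30 min, room temperature) in the same wells as the beta-lactamase readout. HEK293T PR-UAS-bla cells in charcoal-stripped 2% FBS received compound and R5020, then 16 h at 37C, 5% CO2.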

[4] = qHTS assay to identify small molecule agonists of the progesterone receptor (PR) signaling pathway - cell viability counter screen (AID 1346799; calls by dose curve; note: nearly all actives have a fitted effect of over 45% in size; note: potency is the fitted concentration of half-maximal effect)
Outline: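 Cytotoxicity measured by CellTiter-Glo luminescence (30 min, RT) in the same wells as the PR beta-lactamase agonist read. Those HEK293T cells had 16 h compound treatment at 37 C in 2% charcoal-stripped FBS medium.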

[5] = qHTS assay to identify small molecule antagonists of the TGF-beta/Smad signaling pathway - cell viability counter screen (AID 1346824); note: nearly all actives have a fitted effect of over 50% in size
Outline: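 SBE-bla HEK 293T cells, incubated overnight, then compound plus 0.25 ng/mL TGF-beta1 (stock added) for 5 hr at 37 C. Viability was read in the same wells by CellTiter-Glo luminescence after 30 min at room temperature.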

[6] = qHTS assay to identify small molecule agonists of the TGF-beta/Smad signaling pathway - cell viability counter screen (AID 1346829); note: top concentration of the series differs between compounds; nearly all actives have a fitted effect of over 45% in size
Outline: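 HEK 293T SBE-bla line, 5 hr compound exposure at 37 C, multiplexed CellTiter-Glo viability read by luminescence.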

[7] = Human pregnane X receptor (PXR) small molecule agonists, qHTS cell viability counter screen (AID 1346977); note: nearly all actives have a fitted effect of over 50% in size; note: potency is the fitted concentration of half-maximal effect
Outline: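 Same-well viability read: CellTiter-Fluor added after 23 hr compound exposure, fluorescence measured 1 hr later. Cells were PXR-Luc HepG2 seeded at 2,000/well in 5% charcoal-stripped FBS medium, rested 5 hr before dosing at 37 C.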

[8] = qHTS assay to identify small molecule agonists of the TGF-beta/Smad signaling pathway (AID 1346859; active = well fitted activation curve with a large enough effect in the signal ratio in the repeat runs, not every such curve was filed as active; the % refers to the signal ratio; note: series mostly up to about 77 µM)
Outline: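 Fluorescence (ex 405 nm; em 460 and 530 nm) was read 2 h after LiveBLAzer FRET substrate at RT. The preceding compound treatment of overnight-plated SBE-bla HEK293T cells lasted 5 h at 37 C.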

[9] = target: Thyrotropin-releasing hormone receptor (Homo sapiens) (UniProt P34981); experiment: qHTS assay to identify small molecule antagonists of the thyrotropin-releasing hormone receptor (TRHR) signaling pathway (AID 1346877; active = well fitted inhibition curve with a large enough effect in the repeat runs, not every such curve was filed as active; note: series mostly up to about 51 µM)
Outline: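 Following an 18 h incubation at 37 °C and a 2 h calcium dye load, TRHR-HEK293 cells were exposed to compound (5 min, room temperature) and challenged with TRH, 1 nM final.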

[10] = target: Thyrotropin-releasing hormone receptor (Homo sapiens) (UniProt P34981); experiment: qHTS assay to identify small molecule agonists of the thyrotropin-releasing hormone receptor (TRHR) signaling pathway (AID 1346891; calls by dose curve; note: series mostly up to about 58 µM)
Outline: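 Agonist-mode intracellular calcium readout: kinetic fluorescence over 3 min at 1 s intervals after compound addition to TRHR-HEK293 cells (18 h seeded, 2 h dye-loaded at 37 C). Fifteen concentrations, triplicates.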

Chain of Thyrotropin-releasing hormone receptor (Homo sapiens) (P34981 whole entry, looked up): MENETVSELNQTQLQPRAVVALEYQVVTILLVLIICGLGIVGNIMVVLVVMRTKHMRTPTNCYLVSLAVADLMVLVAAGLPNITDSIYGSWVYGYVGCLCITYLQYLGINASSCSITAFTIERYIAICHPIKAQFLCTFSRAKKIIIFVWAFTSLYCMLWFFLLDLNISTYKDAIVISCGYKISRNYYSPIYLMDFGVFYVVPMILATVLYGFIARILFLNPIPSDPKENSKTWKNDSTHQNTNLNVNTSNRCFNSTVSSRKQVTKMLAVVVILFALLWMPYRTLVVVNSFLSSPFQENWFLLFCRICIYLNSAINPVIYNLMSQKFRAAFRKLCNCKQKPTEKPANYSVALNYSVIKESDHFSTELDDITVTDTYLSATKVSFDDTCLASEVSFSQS
Chain of Progesterone receptor (Homo sapiens) (P06401 whole entry, looked up): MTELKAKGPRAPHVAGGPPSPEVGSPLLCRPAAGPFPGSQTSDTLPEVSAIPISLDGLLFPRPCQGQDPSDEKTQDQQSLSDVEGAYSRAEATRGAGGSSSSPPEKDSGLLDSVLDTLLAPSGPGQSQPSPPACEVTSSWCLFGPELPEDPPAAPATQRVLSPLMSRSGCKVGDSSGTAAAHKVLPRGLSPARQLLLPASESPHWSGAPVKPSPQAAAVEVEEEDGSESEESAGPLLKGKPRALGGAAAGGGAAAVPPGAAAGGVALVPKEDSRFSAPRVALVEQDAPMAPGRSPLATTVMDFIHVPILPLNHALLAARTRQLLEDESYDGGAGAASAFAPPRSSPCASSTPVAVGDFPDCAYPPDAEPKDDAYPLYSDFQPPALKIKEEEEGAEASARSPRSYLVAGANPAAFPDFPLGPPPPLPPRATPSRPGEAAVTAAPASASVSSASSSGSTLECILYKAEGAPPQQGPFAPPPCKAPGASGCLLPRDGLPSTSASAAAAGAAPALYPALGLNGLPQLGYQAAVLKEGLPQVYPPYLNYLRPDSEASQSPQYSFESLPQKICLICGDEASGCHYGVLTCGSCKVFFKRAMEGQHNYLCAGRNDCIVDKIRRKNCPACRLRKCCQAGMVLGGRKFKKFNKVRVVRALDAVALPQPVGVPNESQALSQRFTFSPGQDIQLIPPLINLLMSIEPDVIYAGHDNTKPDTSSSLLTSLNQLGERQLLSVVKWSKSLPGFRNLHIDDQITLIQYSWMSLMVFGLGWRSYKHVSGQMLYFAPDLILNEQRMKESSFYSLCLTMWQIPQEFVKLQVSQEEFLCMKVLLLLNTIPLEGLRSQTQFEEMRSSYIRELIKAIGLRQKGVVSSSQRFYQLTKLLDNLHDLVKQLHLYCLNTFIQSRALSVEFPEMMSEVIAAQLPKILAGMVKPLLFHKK

In the case of `N=c1ccn2c(n1)O[C@H]1[C@H](O)[C@@H](CO)O[C@H]12`, the Potency [1] was “inactive”, the Potency [2] was “inactive” and the Potency [3] was “inactive”. The Potency [4] was “inactive”, the Potency [5] was “inactive” and the outcome [6] was “inactive”. The Potency [7] was “inactive”.
With `CCCCc1ncc(/C=C(\Cc2cccs2)C(=O)O)n1Cc1ccc(C(=O)O)cc1` the Potency [1] was “inactive”, the Potency [2] was “inactive” and the Potency [3] was “inactive”. For the same compound, the Potency [4] was “inactive”, the Potency [5] was “inactive” and the Potency [8] was “inactive”. For the same compound, the outcome [9] was “inactive”, the Potency [10] was “inactive” and the Potency [7] was “inactive”.
For `CC[N+](C)(CC)CCOC(=O)C(O)(c1ccccc1)C1CCCCC1` (stereo unspecified), the Potency [1] was “inactive”, the Potency [2] was “inactive” and the Potency [3] was “inactive”. For the same compound, the Potency [4] was “inactive”, the Potency [5] was “inactive” and the outcome [6] was “inactive”. The Potency [8] was “inactive” and the Potency [7] was “inactive”.
With `COc1ccc(C(=O)Nc2nc3ccccc3c(NCc3ccccc3)c2C#N)cc1` the Potency [1] was “inactive”, the Potency [2] was “inactive” and the Potency [3] was “inactive”. For the same compound, the Potency [4] was “inactive”, the Potency [5] was “inactive” and the outcome [6] was “inactive”. For the same compound, the Potency [7] was “inactive”.
With `C=C(C)C(=O)OCCOCC` the Potency [1] was “inactive”, the Potency [2] was “inactive” and the Potency [3] was “inactive”. The Potency [4] was “inactive”, the Potency [5] was “inactive” and the outcome [6] was “inactive”. The outcome [9] was “inactive” and the Potency [7] was “inactive”.
For `CCCCCCCCCCCCCCCCCCOS(=O)(=O)O`, the Potency [1] was “inactive”, the Potency [2] was “inactive” and the Potency [3] was 54.5 µM (active). For the same compound, the Potency [4] was 48.6 µM (active), the Potency [5] was “inactive” and the outcome [6] was “inactive”. For the same compound, the Potency [10] was “inactive”.
In the case of `CNCCCCOc1ccccc1Cc1ccccc1`, the Potency [1] was “inactive”, the Potency [2] was 26.6 µM (active) and the Potency [3] was 6.68 µM (active). The Potency [4] was 6.68 µM (active), the Potency [5] was “inactive” and the Potency [8] was “inactive”. For the same compound, the outcome [9] was “inactive”, the Potency [10] was “inactive” and the Potency [7] was 26.6 µM (active).
For `COc1ccc(C)cc1[N+](=O)[O-]`, the Potency [1] was “inactive”, the Potency [2] was “inactive” and the Potency [3] was “inactive”. The Potency [4] was “inactive”, the Potency [5] was “inactive” and the outcome [6] was “inactive”. For the same compound, the outcome [9] was “inactive” and the Potency [7] was “inactive”.
For `CC1CCC(=O)C1=O` (stereo unspecified), the Potency [1] was “inactive”, the Potency [2] was “inactive” and the Potency [3] was “inactive”. The Potency [4] was “inactive”, the Potency [5] was “inactive” and the outcome [6] was “inactive”. For the same compound, the Potency [8] was “inactive” and the Potency [7] was “inactive”.
With `Cc1ccc(N=Nc2c(O)c(C(=O)O)cc3ccccc23)c(S(=O)(=O)O)c1` the Potency [1] was “inactive”, the Potency [2] was “inactive” and the Potency [3] was “inactive”. The Potency [4] was “inactive”, the Potency [5] was “inactive” and the outcome [6] was “inactive”. The outcome [9] was “inactive”, the Potency [10] was “inactive” and the Potency [7] was 23.6 µM (active).
For `C/C=C/C=C/CO`, the Potency [1] was “inactive”, the Potency [2] was “inactive” and the Potency [3] was “inactive”. For the same compound, the Potency [4] was “inactive”, the Potency [5] was “inactive” and the outcome [6] was “inactive”. The Potency [8] was “inactive” and the Potency [7] was “inactive”.
With `C#Cc1cccc(Nc2ncnc3cc(OCCOC)c(OCCOC)cc23)c1` the Potency [1] was “inactive”, the Potency [2] was “inactive” and the Potency [4] was “inactive”. The Potency [5] was “inactive” and the outcome [6] was “inactive”.
For `O=C(O)c1ccco1`, the Potency [1] was “inactive”, the Potency [2] was “inactive” and the Potency [3] was “inactive”. For the same compound, the outcome [6] was “inactive”, the Potency [8] was “inactive” and the Potency [10] was “inactive”. The Potency [7] was “inactive”.
With `CCO[C@H](Cc1ccc(OCCc2ccc(OS(C)(=O)=O)cc2)cc1)C(=O)O` the Potency [1] was “inactive”, the Potency [2] was “inactive” and the Potency [4] was “inactive”. For the same compound, the Potency [5] was “inactive” and the Potency [7] was “inactive”.
For `CCCCC(=O)OCC(=O)[C@H]1[C@H](C)C[C@H]2[C@@H]3C[C@H](F)C4=CC(=O)C=C[C@]4(C)[C@@]3(F)[C@@H](O)C[C@@]21C`, the Potency [1] was 0.0133 µM (active), the Potency [2] was “inactive” and the Potency [3] was “inactive”. For the same compound, the Potency [5] was “inactive”, the outcome [6] was “inactive” and the Potency [8] was “inactive”. The Potency [7] was “inactive”.
`C/C=C/C(=O)CC` gave an activation [1] of 0.707% [at 19 µM], an activity change, negative = inhibition [2] of -21.4% [at 18.9 µM] and an activity change, negative = cytotoxicity [4] of -14.3% [at 19 µM]. The viability change, negative = cytotoxic [5] was -21.1% [at 15.8 µM], the activity change, negative = cytotoxicity [6] was -6.07% [at 15.8 µM] and the activation [8] was 4.38% [at 15.8 µM]. The activity, negative = inhibition [9] was -0.562% [at 10.5 µM], the activation [10] was -0.663% [at 11.8 µM] and the activity change, negative = cytotoxicity [7] was -29.3% [at 19 µM].
In the case of `C=CC(=O)OCCOc1ccccc1`, the Potency [1] was “inactive”, the Potency [2] was “inactive” and the Potency [3] was “inactive”. For the same compound, the Potency [4] was “inactive”, the Potency [5] was “inactive” and the Potency [8] was “inactive”. For the same compound, the outcome [9] was “inactive”, the Potency [10] was “inactive” and the Potency [7] was “inactive”.
In the case of `Nc1c(CC(=O)O)cccc1C(=O)c1ccc(Br)cc1`, the Potency [1] was “inactive”, the Potency [2] was “inactive” and the Potency [3] was “inactive”. The Potency [5] was “inactive”, the outcome [9] was “inactive” and the Potency [7] was “inactive”.
In the case of `CNC(=O)CN(CCN(CCN(CC(=O)[O-])CC(=O)NC)CC(=O)[O-])CC(=O)[O-].O.[Gd+3]`, the Potency [1] was “inactive”, the Potency [2] was “inactive” and the Potency [3] was “inactive”. For the same compound, the Potency [4] was “inactive”, the Potency [5] was “inactive” and the Potency [8] was “inactive”. For the same compound, the Potency [10] was “inactive” and the Potency [7] was “inactive”.
With `NCC(=O)CCC(=O)O` the Potency [1] was “inactive”, the Potency [2] was “inactive” and the Potency [4] was “inactive”. The Potency [5] was “inactive”, the outcome [6] was “inactive” and the Potency [8] was “inactive”. For the same compound, the Potency [7] was “inactive”.
For `c1cc(CCCc2ccncc2)ccn1`, the Potency [1] was “inactive”, the Potency [2] was 54.5 µM (active) and the Potency [3] was “inactive”. For the same compound, the Potency [5] was “inactive”, the outcome [6] was “inactive” and the Potency [8] was “inactive”. For the same compound, the outcome [9] was “inactive” and the Potency [7] was “inactive”.
With `CN(C)C(=O)NC1(c2ccccc2)CCN(CC[C@@]2(c3ccc(F)c(F)c3)CN(C(=O)c3ccccc3)CCO2)CC1` the Potency [1] was “inactive”, the Potency [2] was “inactive” and the Potency [4] was “inactive”. For the same compound, the Potency [5] was “inactive”, the Potency [8] was “inactive” and the outcome [9] was “inactive”. For the same compound, the Potency [10] was “inactive”.
For `CCCCCCCCCOS(=O)(=O)O`, the Potency [1] was “inactive”, the Potency [2] was “inactive” and the Potency [4] was “inactive”. For the same compound, the Potency [5] was “inactive”, the outcome [6] was “inactive” and the Potency [8] was “inactive”. For the same compound, the outcome [9] was “inactive” and the Potency [7] was “inactive”.
For `C/C=C(/C(=C/C)c1ccc(OC(C)=O)cc1)c1ccc(OC(C)=O)cc1`, the Potency [1] was “inactive”, the Potency [2] was 8.41 µM (active) and the Potency [3] was “inactive”. For the same compound, the Potency [5] was “inactive”, the outcome [6] was “inactive” and the Potency [8] was “inactive”. The Potency [10] was “inactive” and the Potency [7] was “inactive”.
For `O=C1OC(=O)C2C3C=CC(C3)C12` (stereo unspecified), the Potency [1] was “inactive”, the Potency [2] was “inactive” and the Potency [3] was “inactive”. For the same compound, the Potency [5] was “inactive”, the outcome [6] was “inactive” and the Potency [8] was “inactive”. For the same compound, the outcome [9] was “inactive”, the Potency [10] was “inactive” and the Potency [7] was “inactive”.
